From PubChem BioAssay AID463173 (ICCB-Longwood Screening Facility, Harvard Medical School, 2010) come the findings set out here.

Screen size: about 52,000 compounds; about 4,300 (8.3%) were called active. Cut-off read from the data, not from the text of the source: active = survival mostly below about 52% (no sharp cut-off); inactive = mostly above about 56%. The full list was thinned out, with actives kept by preference.

The subject of this experiment is DeltatarO mutant. Description: growth inhibition of S. aureus wild type versus tarO mutant, primary screen, teichoic acid synthesis inhibitors, RN4220, OD600 (AID 463173). The following applies: OD600, 18 h, active compounds read low, screened at 18.75 µg/mL (by protocol).
Consider `CC(=O)N1c2ccccc2C(=O)C1N1CCN(c2cccc(C)c2C)CC1` (stereo unspecified), for which the survival was 80% (inactive).
With `O=C1OC(C(=O)Nc2cc(C(F)(F)F)ccc2Cl)Cc2ccccc21` (stereo unspecified), the survival is 56% (active).
The same measure for `CCC1CCc2c(sc(NC(=O)C3c4ccccc4Oc4ccccc43)c2C(=O)OC)C1` (stereo unspecified): 72% (inactive); for `CCOC(=O)c1c(NC(=O)CCCOc2ccc(Cl)cc2)sc2c1CCC2`: 17% (active).
On to `O=C(N/N=C/c1ccccc1)C(O)c1ccccc1` (stereo unspecified), for which the survival is 95% (inactive).
Turning to `Cc1cccc(Cc2c(C)nc3nc(SCc4cccc(F)c4)nn3c2C)c1`, the survival was 78% (inactive).
With `CCOc1ccc(NC(=O)CSc2nnc3scc(-c4ccccc4)n23)cc1` the figure was 17% (active).
With `CCn1c(NCc2cccc(Cl)c2)nc2ccccc21`, the survival is 102% (inactive).
Regarding `COc1cc(NC(=O)C(Cc2ccccc2)NS(=O)(=O)c2cccc3nsnc23)cc(OC)c1` (stereo unspecified), the survival was 72% (inactive).
On to `COc1ccc(-c2nc(SCC(=O)NC(C)CCc3ccccc3)n[nH]2)cc1` (stereo unspecified), for which the survival was 17% (active).
As to `Cc1c(Cl)cccc1NC(=O)CN1C(=O)COc2ccc(S(=O)(=O)Nc3ccccc3)cc21`, the survival is 60% (inactive).
Turning to `O=S(=O)(NCC(c1ccco1)S(=O)(=O)c1cccs1)c1ccc(F)c(C(F)(F)F)c1` (stereo unspecified), the survival was 37% (active).
Take `O=C(O)C1CSC(c2cccs2)N1` (stereo unspecified): the survival was 83% (inactive).
For `CCc1ccc(Nc2nc(N)nc(CSc3nc4ccccc4s3)n2)cc1`, the survival was 21% (active).
Turning to `CCc1ccc(C(=O)CC2(O)C(=O)N(CCc3ccccc3)c3ccc(Br)cc32)cc1` (stereo unspecified), the survival was 52% (inactive).
The same measure for `CNC(=O)C1CCC(Cn2c(=O)c3sccc3n(Cc3ccc(F)cc3)c2=O)CC1` (stereo unspecified): 79% (inactive).
For the compound `CON(C)c1nc(OCCNC(=O)OCc2ccc(Cl)cc2Cl)nc(N(C)C)n1`, the survival is 76% (inactive).
The same measure for `Cc1ccc(-c2n[nH]c3c2C(c2cccs2)N(c2ccc(Cl)cc2)C3=O)cc1` (stereo unspecified): 62% (inactive); for `Cc1cc(C(=O)Nc2ccc(-n3c(C)nc4ccccc4c3=O)cc2)ccc1[N+](=O)[O-]`: 131% (inactive); for `CCc1nc2ccc(C(=O)NCCc3ccc(SC)cc3)cc2nc1CC`: 76% (inactive).
The same measure for `CCOc1ccccc1N1CC(c2nc3ccccc3n2Cc2c(C)cc(C)cc2C)CC1=O` (stereo unspecified): 92% (inactive).
Take `CCn1c(=O)c2cc(C(=O)Nc3cc(C)c(Cl)cc3OC)sc2c2ccccc21`: the survival is 69% (inactive).
Take `COC(=O)c1ccccc1NC(=O)c1cc2nc(-c3ccc(OC)cc3)cc(C(F)(F)F)n2n1`: the survival is 36% (active).
Consider `CCC(=O)Nc1ccccc1-c1nc2ccccc2n(CC(=O)c2ccc(C)cc2)c1=O`, for which the survival was 50% (inactive).
With `COc1ccc(CCNC(=O)c2cc3c(=O)n4ccccc4nc3n2C)cc1`, the survival was 61% (inactive).
`Fc1ccc(NCc2ccccc2-c2nnc(-c3ccccc3Cl)o2)cc1`: the survival is 88% (inactive).
In the case of `Cc1ccc(C(=O)NCC(=O)OCc2cc(=O)n3ccsc3n2)cc1`, the survival is 74% (inactive).
`CC(C)C(=O)Nc1nnc2n1CCS2`: the survival was 101% (inactive).
For the compound `O=C(Nc1c(C(=O)Nc2cccc(F)c2)oc2ccccc12)c1cc2ccccc2o1`, the survival was 35% (active).
With `Cc1cccc(NC(=O)C(=O)NCC(c2cccnc2)N2CCc3ccccc3C2)c1C` (stereo unspecified), the survival is 86% (inactive).
Consider `CCOc1ccc(-c2nn(CC(=O)NC3CCCCC3)c3c2cnc2ccc(C)cc23)cc1`, for which the survival is 107% (inactive).
As for `COc1ccc(C(=O)NCCn2cc(SCc3ccc(C(F)(F)F)cc3)c3ccccc32)cc1OC`, the survival is 72% (inactive).
For `CCOC(=O)c1cc(S(=O)(=O)NCc2ccc(Cl)cc2)[nH]n1`, the survival was 87% (inactive).
Turning to `Cc1ccn2c(=O)cc(CSc3nnc(C)s3)nc2c1`, the survival is 77% (inactive).
Regarding `Cc1cc(C)c(NC(=O)Cn2c(=O)oc3cc(S(=O)(=O)N4CCCCCC4)ccc32)c(C)c1`, the survival is 83% (inactive).
Consider `Cc1ccc(S(=O)(=O)N2CCN(C(=O)c3c(C)nn(-c4ccccc4)c3Cl)CC2)cc1`, for which the survival was 63% (inactive).
For `COc1ccc(C2=CC(c3ccccc3Cl)n3nc(-c4ccc(C)cc4)nc3N2)cc1` (stereo unspecified), the survival is 91% (inactive).
With `Fc1ccc(-c2cn3cc(Cc4ccccc4Cl)sc3n2)cc1`, the survival was 42% (active).
The same measure for `CCc1cccc2sc(N3CCN(C(=O)C4CC4)CC3)nc12`: 94% (inactive); for `COc1ccc(S(=O)(=O)Nc2ccc3c(c2)CCCN3S(=O)(=O)c2ccc(C)cc2)cc1F`: 74% (inactive).
The same measure for `COc1ccccc1-c1nc(SCC(=O)c2ccc(Cl)cc2)n[nH]1`: 175% (inactive).
Consider `CCOc1ccc(-c2ncnn2-c2sc3c(c2C#N)CCCCC3)cc1`, for which the survival is 5% (active).
With `COc1ccc(CNC(=O)Cn2ccc3cc(S(=O)(=O)N4CCCCC4)ccc32)c(OC)c1`, the survival was 72% (inactive).
For `Cc1oc(-c2cccc(Br)c2)nc1CSc1nc2ncccc2[nH]1`, the survival was 78% (inactive).
With `CCOc1ccc(C2=NC(c3ccc(OC)cc3)=Nc3ccc(Cl)cc3N2)cc1` the figure was 71% (inactive); with `CCCCNC(=O)CC1N=C2c3ccccc3N=C(SCC(=O)NCc3ccccc3Cl)N2C1=O` (stereo unspecified), 72% (inactive).
The same measure for `Cc1cccc(N(C)c2nc3ccccc3c3nnc(C)n23)c1`: 118% (inactive).
With `Cc1cccc(-c2nc(SCCCOc3ccc(Cl)c(C)c3)n3[nH]c(=O)cc3n2)c1`, the survival is 72% (inactive).
With `CCN(CCCNC(=O)c1ccc(Sc2ccc(Cl)cc2)c(NC(C)=O)c1)c1cccc(C)c1` the figure was 89% (inactive); with `CCc1ccc(C2=C(C)C(N3CCC(C(=O)NCc4ccccc4)CC3)=NS2(=O)=O)cc1`, 89% (inactive).
For the compound `Cc1ccc(NC(c2nnc(-c3ccccc3)o2)c2ccccc2F)c(Cl)c1` (stereo unspecified), the survival is 85% (inactive).
For `COc1ccccc1CNC(=O)C1CCN(c2nc3ccc(C)cc3[nH]2)CC1`, the survival was 100% (inactive).
Consider `COc1ccc(-c2noc(-c3ccc(NC4CCCC4)c([N+](=O)[O-])c3)n2)cc1OC`, for which the survival is 55% (inactive).
As for `O=C(NCCSCc1cccc(Cl)c1)C1CCN(S(=O)(=O)Cc2ccccc2)CC1`, the survival is 63% (inactive).
As for `O=C(CSc1nnc(-c2cccs2)o1)Oc1ccccc1Cl`, the survival was 81% (inactive).
For `CC(=O)Nc1cc(C(=O)NCc2ccc(C)cc2)ccc1Sc1ccc(C)cc1`, the survival was 96% (inactive).
Consider `COC(=O)c1scc(-c2ccc(C)cc2)c1S(=O)(=O)Nc1cccc(Cl)c1C`, for which the survival was 101% (inactive).
With `CC(=O)Nc1ccc(NC(=O)CN(C)S(=O)(=O)c2ccc3c(c2)CCCC(=O)N3)cc1` the figure was 84% (inactive); with `CC(C)c1ccc(NC(=O)C2CCN(S(=O)(=O)c3ccc(Br)s3)CC2)cc1`, 73% (inactive).
Consider `COc1cc(OC)cc(-c2nc3nc(C)c(CCC(=O)Nc4ccc(Cl)cc4)c(C)n3n2)c1`, for which the survival is 65% (inactive).
For the compound `CCOc1ccccc1NC(=O)c1c(NCc2ccc(C)o2)sc2c1CCCCC2`, the survival is 95% (inactive).
Turning to `O=C(NCC(c1ccccc1)c1ccccc1)c1nn(-c2ccccc2F)nc1CO`, the survival is 104% (inactive).
As for `CCOC(=O)c1ccc(NC(=O)CC2Nc3ccccc3NC2=O)cc1` (stereo unspecified), the survival is 62% (inactive).
Consider `Cc1cccc(-n2ncc(C(=O)NCc3ccco3)c2C2CCN(C(=O)OC(C)(C)C)CC2)c1`, for which the survival is 81% (inactive).
With `COC(=O)c1ccc(NC(=O)CCNS(=O)(=O)c2cccc3nsnc23)cc1` the figure was 65% (inactive).
Take `COC(=O)c1ccc(NC(=O)c2cccc3c2C(=O)N(C2CCCCC2)C3)cc1`: the survival is 80% (inactive).
Consider `COc1ccccc1NC(=O)N1CCN(Cc2nc3ccc(C)cc3o2)CC1`, for which the survival was 84% (inactive).
The same measure for `CCOc1ccc(CNC(=O)c2ccc3oc(=O)n(Cc4ccccc4)c3c2)cc1`: 79% (inactive).
For `CCOc1ccc(Nc2cc(C)nc3nncn23)cc1`, the survival was 60% (inactive).
With `Cc1ccc(S(=O)(=O)c2nnn3c2nc(NCCc2ccccc2)c2sccc23)cc1`, the survival is 65% (inactive).
The same measure for `Cc1c(C(=O)OC2CCCC2)[nH]c2c1C(=O)CC(c1ccc(C(C)(C)C)cc1)C2` (stereo unspecified): 89% (inactive).
With `Cc1ccc(CNc2nc3ccccc3n3c(C)nnc23)cc1` the figure was 88% (inactive); with `Cc1cccc(CS(=O)(=O)c2ncc(Cl)c(C(=O)Nc3nc4ccc(F)cc4s3)n2)c1`, -1% (active).
The same measure for `Cc1ccc(-n2nc(C(=O)N3CCN(c4ccccc4F)CC3)c(=O)n(C)c2=O)cc1`: 93% (inactive).
With `CCOC(=O)Cc1c(C)nc2cc(-c3ccc(C(C)(C)C)cc3)nn2c1C`, the survival was -4% (active).
As for `CCOc1ccccc1NC(=O)C1CCN(S(=O)(=O)c2cc(Br)cc3c2N(C(C)=O)CC3)CC1`, the survival is 69% (inactive).
With `CS(=O)(=O)c1oc(-c2ccc(F)cc2)nc1S(=O)(=O)c1ccc(Cl)cc1` the figure was -5% (active).
As to `COc1ccc(Cl)cc1NCc1nnc2n1CCCCC2`, the survival is 8% (active).
With `Cc1cccc(C)c1NC(=O)CSc1nc(-c2ccccc2)nc2c1Cc1c(CO)cnc(C)c1O2`, the survival was 87% (inactive).
As to `Cc1cc(Br)ccc1NC(=O)CCNS(=O)(=O)c1cccc2nonc12`, the survival was 43% (active).
The same measure for `CCCN(C(=O)CCc1nc(-c2ccccc2F)no1)c1ccc(CC)cc1`: -7% (active); for `Cc1ccc(-c2c(C(=O)NCCc3ccc(Cl)cc3)oc(=O)c3ccccc23)cc1`: 51% (inactive); for `Cc1cc(C)cc(NS(=O)(=O)c2ccc(-n3cccn3)cc2)c1`: 75% (inactive).
In the case of `Cc1ccc2c(c1)c1c(c(=O)n(-c3ccccc3C)c(=O)n1Cc1ccccc1F)n2C`, the survival was 73% (inactive).
Consider `Cc1ccc(C)c(NC(=O)c2ccc3c(c2)CCCN3S(C)(=O)=O)c1`, for which the survival was 81% (inactive).
In the case of `CCCCSCCCNC(=O)c1cn(C)c2ccc(S(=O)(=O)N3CCCCCC3)cc2c1=O`, the survival is 63% (inactive).
The same measure for `COc1ccc(CCNC(=O)CCCn2c(SCC(N)=O)nc3cc4c(cc3c2=O)OCO4)cc1OC`: 72% (inactive); for `COc1ccc(NC(=O)c2cc(C)nc3c2c(C)nn3-c2ccc(C)cc2)cc1OC`: 94% (inactive).
For `COc1ccc(NC(=O)c2ccco2)cc1NC(=O)c1cccc(C)c1OC`, the survival was 37% (active).
The same measure for `CCc1ccc(C(=O)c2cn(CC(=O)Nc3ccc4c(c3)OCCO4)c3ccc(F)cc3c2=O)cc1`: 78% (inactive); for `O=C(Cc1ccccc1)Nc1sc2c(c1C(=O)Nc1ccccc1Cl)CCCC2`: 31% (active).
As to `CCc1ccc(-c2nc(CSCC(=O)NCc3ccc(C)cc3)c(C)o2)cc1`, the survival is -3% (active).
The same measure for `Cc1cccc(NC(=O)CCNS(=O)(=O)c2cccc3nonc23)c1`: 44% (active).
The same measure for `COC(=O)c1c(Oc2ccc(Br)cc2)nnc(-c2ccccc2)c1-c1ccccc1`: 85% (inactive); for `O=C(Cn1cnc2c(cnn2-c2ccccc2)c1=O)c1ccccc1`: 55% (inactive); for `O=C(CN(c1cc(C(F)(F)F)ccc1Cl)S(=O)(=O)c1ccccc1)NCCc1ccccc1`: 66% (inactive).
